FXIa mix inh = blocks human factor XIa in pooled compound mixtures. purified FXIa, fluorogenic substrate. inhibition, % at 5 µM. 0.19% of 62,000 active. AID 680;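 note: each value is inhibition by a whole ten-compound pool holding the compound; 0% = enzyme with no mixture and 100% = wells lacking enzyme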
HePTP inh = human HePTP phosphatase inhibition; recombinant HePTP phosphatase activity, OD absorbance; inhibition, % at 20 µM; 0.64% of 110,000 active; in the data active = inhibition above about 50%;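 note: plate controls were vehicle for no effect and reference inhibitor for full effect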
TNAP act DEA = activates human TNAP at intermediate phosphate acceptor concentration; purified TNAP, CDP-star luminescence, 100 mM DEA, 30 min; active compounds read high; scale: 0 levamisole-inhibited, 1 vehicle-only enzyme; P05186; 64,000 tested, under 10 active; activation factor at 20 µM; AID 813;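 active = activation factor of at least 2 at 20 µM, relative to controls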
Candida biofilm = kills Candida albicans biofilms | C. albicans biofilm + clotrimazole, Alamar Blue | inhibition, % at 6 µM | AID 834 | 0.14% of 85,000 active;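 active = inhibition above 20%; inactive = inhibition below 20%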;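 note: preformed 24 hr biofilms exposed to compound for 48 hr; 0% = biofilm without compound and 100% = blank killed by clotrimazole plus chlorhexidine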
D1 mod = allosteric modulators of human D1 dopamine receptor; 5.9% of 58,000 active; AID 641; HEK293 D1, CRE-luciferase, dopamine EC30 potentiation; actives deviate in either direction; P21728; B-score at 10 µM;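 active = luminescence count or its row- and column-corrected plate score outside the 99.7% band of the plate's sample wells, on either side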
Target sequence (P21728 whole entry, looked up): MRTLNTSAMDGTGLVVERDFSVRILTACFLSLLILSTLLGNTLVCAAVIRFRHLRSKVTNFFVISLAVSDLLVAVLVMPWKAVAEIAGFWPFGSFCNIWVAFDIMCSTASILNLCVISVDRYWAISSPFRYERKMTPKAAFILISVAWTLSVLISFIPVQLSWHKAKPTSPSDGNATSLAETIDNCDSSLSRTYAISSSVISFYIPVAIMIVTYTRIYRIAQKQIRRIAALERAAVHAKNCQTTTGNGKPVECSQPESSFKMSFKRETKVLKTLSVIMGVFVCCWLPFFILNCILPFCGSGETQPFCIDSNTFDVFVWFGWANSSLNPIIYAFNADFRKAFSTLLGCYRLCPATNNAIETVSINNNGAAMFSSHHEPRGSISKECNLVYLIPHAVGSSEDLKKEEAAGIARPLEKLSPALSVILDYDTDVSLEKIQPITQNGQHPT
FXIIa mix inh = blocks human factor XIIa in pooled compound mixtures; purified FXIIa, fluorogenic substrate; inhibition, % at 5 µM; 0.2% of 62,000 active; P00748;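 note: 0% = enzyme without compound and 100% = no enzyme blank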
An asterisk follows results filed as active; nt = no result shown. The entries come from a sample that favours hits as a whole. Cut-off read from the data, not from the text of the source, unless noted: active = inhibition above about 20% (passing the limit was not always enough); inactive = the rest.

SMILES	FXIa mix inh	HePTP inh	TNAP act DEA	Candida biofilm	D1 mod	FXIIa mix inh
COc1ccc(-n2c(Cc3cccn3C)nnc2SCC(=O)NC2CCCCC2)cc1	6.1	9.8	0.9	63.6*	-0.0881	1.2
CCn1cc(C(=O)NCc2ccc3c(c2)OCO3)c(=O)c2ccc(C)nc21	6.8	2.9	1	5.1	4.34*	7.8
COc1cc(/C=N/Nc2nonc2N)cc(OC)c1OC	nt	4.8	nt	nt	nt	nt
CCN1CCN(C(c2cccs2)C(C)NC(=O)c2ccco2)CC1 (stereo unspecified)	8.1	5.1	1	3.9	-1.36*	7.0
CCCn1c(SCC(=O)N2CCN(c3ccc(OC)cc3)CC2)nc2c1c(=O)n(C)c(=O)n2C	14.3	2.2	1	2.1	-5.18*	30.9
CCOC(=O)c1ccc(-c2ccc(/C=C3/SC(=S)N(CC(=O)O)C3=O)o2)cc1	nt	54.5*	nt	nt	nt	nt
O=C1NC(=S)N(c2ccccc2F)C(=O)/C1=C/c1ccc(I)o1	nt	103.5*	nt	nt	nt	nt
COCCn1c(=O)[nH]c2cc(C(=O)NCCN3CCN(c4ccccc4F)CC3)ccc2c1=O	3.7	-9.6	1	-3.2	-0.859	-3.4
COc1cc(CO)cc(Br)c1OCc1cccnc1	7.1	16.4	0.8	10.7	-3.14*	-4.2
CC(=O)c1ccc(NC(=O)Nc2ccc(Cl)cc2)cc1	nt	nt	nt	3.0	nt	nt
Cc1cc(OCC(=O)Nc2cc([N+](=O)[O-])ccc2Cl)cc(C)c1Cl	nt	-10.5	nt	nt	nt	nt
Cc1cccc(NC(NC(=O)c2ccccc2Cl)C(Cl)(Cl)Cl)c1 (stereo unspecified)	nt	2.7	nt	nt	nt	nt
COc1ccc(Cl)cc1NC(=O)CN(Cc1ccccc1)S(=O)(=O)c1ccccc1	nt	-3.1	nt	nt	nt	nt
CCCCc1nc(N)c(C#N)c(-c2cccc(Br)c2)c1CCC	nt	-5.5	nt	nt	nt	nt
CN(C)c1ccc(/C=C2\NC(=O)c3ccccc3C2=O)cc1	nt	8.6	nt	nt	nt	nt
CCOc1cc(/C=C2\Sc3ccccc3C2=O)ccc1OC	nt	7.3	nt	nt	nt	nt
COc1ccc(-n2ncc3c(N4CCC(C)CC4)ncnc32)cc1	4.4	11.4	0.9	3.2	-5.8*	-19.7
NC(=O)c1ccc(NC(=O)c2cc(-c3ccc(Cl)c(Cl)c3)nc3ccccc23)cc1	nt	-5.3	nt	nt	nt	nt
O=C1S/C(=C\c2ccc(O)cc2)C(=O)N1Cc1ccccc1	nt	-7.7	nt	nt	nt	nt
COc1ccc(/C=N/NS(=O)(=O)c2ccc(C)cc2)cc1OCc1ccccc1	nt	-10.2	nt	nt	nt	nt
O=c1c(C=NC2CC2)c(-c2ccccc2)[nH]n1-c1ccc([N+](=O)[O-])cc1	nt	5.2	nt	nt	nt	nt
O=C(c1ccc(Br)o1)N1CCN(C/C=C/c2ccccc2)CC1	7.6	8.4	0.9	7.9	-3.68*	-2.1
CCC1=NN2C(=N)/C(=C/c3ccc(OC)c(OC)c3)C(=O)N=C2S1	nt	-7.6	nt	nt	nt	nt
COc1cc(/C=N\NC(N)=S)ccc1OC(=O)c1cc(F)c(F)cc1Cl	nt	6.8	nt	nt	nt	nt
Cc1cc(/C=N/N2C(=O)c3ccccc3C2=O)c(C)n1-c1ccc(N(C)C)cc1	nt	-10.7	nt	nt	nt	nt
SMILES	FXIa mix inh	HePTP inh	TNAP act DEA	Candida biofilm	D1 mod	FXIIa mix inh
CCCOc1ccc(/C=N/NS(=O)(=O)c2ccc3ccccc3c2)cc1OC	nt	103.4*	nt	nt	nt	nt
COc1ccc(C(=O)N2CCN(C(=O)c3ccccc3F)CC2)cc1	nt	3.8	nt	nt	nt	nt
Cc1nnc2n(Cc3ccccc3)c(=O)c3c4c(sc3n12)CCCC4	-1.1	-2.2	0.9	1.8	6.28*	3.3
CCOc1ccc(-c2nn(-c3ccccc3)cc2/C=C2\SC(=S)N(CCOC)C2=O)cc1	nt	7.4	nt	nt	nt	nt
O=C1NC(=Nc2ccccc2Cl)S/C1=C/c1cc(Br)cc(Cl)c1O	nt	15.8	nt	nt	nt	nt
Cc1ccc(/C=C2/SC(=S)N(CCC(=O)O)C2=O)o1	nt	-2.0	nt	nt	nt	nt
Cc1ccc(S(=O)(=O)NCc2cn3c(C)csc3n2)cc1	7.9	6.0	0.9	5.2	nt	7.5
Cc1ccc(-c2nc3cc(Cl)ccc3o2)cc1NC(=O)C(Cl)(Cl)Cl	nt	52.9*	nt	nt	nt	nt
CCC(C)C(=O)N1c2ccc(OC)cc2-c2c(ssc2=S)C1(C)C (stereo unspecified)	nt	-1.0	nt	nt	nt	nt
CC(CCN(C)C)OC(=O)c1ccc(C(C)c2ccccc2)o1 (stereo unspecified)	5.6	7.1	1	9.7	-3.22*	-4.6
CCOC(=O)c1ccc(NC(=O)Nc2ccc3c(c2)OCCO3)cc1	1.2	2.8	1	7.8	-2.4*	1.2
COc1ccccc1N1CCN(CCCNC(=O)Nc2ccccc2)CC1	7.8	2.2	1	3.5	-4.78*	4.1
CCc1ccc(NC(=O)CSc2nc3sc4c(c3c(=O)n2-c2ccccc2)CCCC4)cc1	nt	-11.3	nt	nt	nt	nt
COCCn1c(=O)[nH]c2cc(C(=O)NCCCN3CCN(c4ccc(F)cc4)CC3)ccc2c1=O	-4.9	0.5	0.9	7.7	-4.41*	-6.9
CC(=O)N1CCN(Cc2ccccc2)CC1	nt	3.2	nt	nt	nt	nt
CNC(=O)c1c(C)nc(SCC(=O)NCc2ccc(OC)cc2)c(C#N)c1-c1ccco1	6.3	9.8	0.9	-1.5	-2.86*	5.0
Cc1cccc(C)c1NC(=O)COc1ccc2ccccc2c1	nt	9.2	nt	nt	nt	nt
Cc1cc(C)c2c(=O)[nH]n(C3CC(C)N(C)CC3C)c2n1 (stereo unspecified)	7.7	4.0	0.9	4.1	-1.93*	3.4
CSc1ccc2c(c1)N(CCC1CCCCN1C)c1ccccc1S2 (stereo unspecified)	12.0	-0.5	0.9	nt	-6.33*	9.8
COC(=O)c1ccc(OCC2c3cc(OC)c(OC)cc3CCN2C(=O)c2ccco2)cc1 (stereo unspecified)	14.2	1.9	0.9	2.9	nt	5.3
CC(C)Oc1ccc(C2CC(=O)NC3=C2C(=O)CCC3)cc1 (stereo unspecified)	7.1	4.3	0.9	8.5	-5.39*	2.6
COc1ccc(Oc2coc3c(CN(C)C)c(O)ccc3c2=O)cc1	6.2	5.8	1	1.2	-4.34*	-1.7
Cc1nc(NC(=O)c2csc3ccccc23)sc1C	-11.8	4.6	0.9	nt	-3.45*	-0.2
O=C1/C(=C/c2ccc(-c3ccc([N+](=O)[O-])cc3)o2)SC(=S)N1Cc1ccco1	nt	63.6*	nt	nt	nt	nt
O=C(Nc1cccc(Oc2ccc(C(=O)O)c(C(=O)O)c2)c1)c1ccc(-c2ccccc2)cc1	nt	102.5*	nt	nt	nt	nt
SMILES	FXIa mix inh	HePTP inh	TNAP act DEA	Candida biofilm	D1 mod	FXIIa mix inh
Cc1c(C(=O)OC(C)C)sc(NC(=O)c2ccccc2F)c1C#N	nt	-5.6	nt	nt	nt	nt
O=C(NCCCN1CCN(c2ccccc2)CC1)Nc1ccccc1C(F)(F)F	3.1	6.1	0.9	4.7	-2.69*	3.7
COc1ccc(N2CCN(CCCNC(=O)Nc3ccccc3)CC2)cc1	nt	nt	nt	-0.6	nt	nt
COc1ccccc1N=Cc1nc(-c2ccccc2)oc1OC(C)=O	50.1*	-3.0	0.9	-1.3	-1.88	5.6
COC(=O)c1ccc(CC(=O)c2ccc(O)cc2O)o1	13.3	1.2	0.9	nt	-2.2*	16.2
Cc1cc(C)c2cc(CN(CCN3CCCC3)C(=O)Nc3ccc(F)cc3)c(=O)[nH]c2c1	9.8	0.2	0.9	-0.2	-3.09*	8.2
Cc1ccc(NC(=O)c2nccnc2C(=O)O)cc1C	nt	nt	nt	8.0	nt	nt
Cc1cc(/C=N/NC(N)=S)c(C)n1-c1ccc(F)cc1	nt	-3.1	nt	nt	nt	nt
O=C(NC(=S)Nc1ccc([N+](=O)[O-])cc1)c1ccc(Cl)cc1	nt	-6.8	nt	nt	nt	nt
Cc1ccccc1CNc1nc(N)n(-c2ccccc2)n1	8.3	1.3	0.9	20.4*	nt	7.0
